According to PMC10668032, “Altered binding affinity of SIX1-Q177R correlates with enhanced WNT5A and WNT pathway effector expression in Wilms tumor”:
Over roughly 33,000 sequences, “e-score” has its median near -0.053; the highest 2% begin near 0.38. Shown is part of a subset that was picked to be rich in the highest values.

These sequences were tested against T1, SIX1 homeodomain (reference allele) (human, UniProt Q15475 108-198) (assay: universal protein binding microarray; Universal all-10-mer PBM (8x60K, AMADID 030236), 300 nM GST-tagged protein, Alexa Fluor 488 anti-GST; buffer, salt, pH and temperature not stated (as in Berger); high values mean tight binding). Conditions: protein: ivt; tags: N-terminal GST; dsDNA, one strand shown.
T1 sequence: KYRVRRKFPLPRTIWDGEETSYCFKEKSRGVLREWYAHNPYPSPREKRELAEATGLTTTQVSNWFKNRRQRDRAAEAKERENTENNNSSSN
Method in brief: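 Homeodomains carrying a GST tag were produced by in vitro transcription/translation, then quantified by anti-GST western blot against a recombinant GST standard curve. Duplicate applications at 300 nM final concentration were made to universal 'all 10-mer' protein binding microarrays in 8×60K format. The Universal PBM Analysis Suite was used to express binding as 8-mer E-scores.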

Row | Sequence | binding signal
1 | ATAGCCAT | 0.218 ± 0.0172 E-score
2 | CAACGATC | 0.277 ± 0.0168 E-score
3 | ATCAAGTA | 0.234 ± 0.0311 E-score
4 | ATAGGGCG | 0.158 ± 0.0277 E-score
5 | AGACGATC | 0.285 ± 0.0103 E-score
6 | CCGTATTC | 0.177 ± 0.00726 E-score
7 | ATACCCTG | 0.439 ± 0.0103 E-score
8 | CTCGTATC | 0.367 ± 0.0253 E-score
9 | CAGATATC | 0.456 ± 0.0169 E-score
10 | AAACCCGA | 0.165 ± 0.0599 E-score
11 | GCATGATA | 0.4269 ± 0.00375 E-score
12 | ATCCCGCC | 0.27 ± 0.00284 E-score
13 | ATGTATAG | 0.217 ± 0.0184 E-score
14 | CGGGATGA | 0.159 ± 0.0157 E-score
15 | AGCCGATC | 0.329 ± 0.0103 E-score
16 | ATGATACG | 0.48 ± 0.01 E-score
17 | CGATACGA | 0.39752 ± 0.00029 E-score
18 | AGATCCCC | 0.384 ± 0.0161 E-score
19 | ACCATATA | 0.274 ± 0.008 E-score
20 | AGGGTAAT | 0.205 ± 0.0122 E-score
21 | GGTATGTA | 0.2127 ± 0.00178 E-score
22 | ATACAGCC | 0.225 ± 0.1 E-score
23 | CGATCTCC | 0.31 ± 0.00569 E-score
24 | GGATGACC | 0.205 ± 0.0281 E-score
25 | GGATATTA | 0.355 ± 0.0417 E-score

Row | Sequence | binding signal
26 | ATCCCGTA | 0.342 ± 0.0301 E-score
27 | CAATCCCA | 0.177 ± 0.00991 E-score
28 | CAGTGTAG | 0.161 ± 0.0252 E-score
29 | CCGTATAA | 0.226 ± 0.0709 E-score
30 | CGGATAAC | 0.339 ± 0.0303 E-score
31 | GATCGATA | 0.408 ± 0.0108 E-score
32 | AAGTATAA | 0.184 ± 0.123 E-score
33 | ACAGTATC | 0.402 ± 0.0345 E-score
34 | CGTGTATC | 0.404 ± 0.0303 E-score
35 | ATATCCTA | 0.415 ± 0.027 E-score
36 | ATGTATTA | 0.241 ± 0.0485 E-score
37 | CAGATATA | 0.263 ± 0.0342 E-score
38 | TACACCTA | 0.304 ± 0.0311 E-score
39 | AGTATATA | 0.306 ± 0.0599 E-score
40 | GAATGATC | 0.306 ± 0.0507 E-score
41 | AGACGGGA | 0.2 ± 0.0154 E-score
42 | ATGATAGC | 0.379 ± 0.0583 E-score
43 | ATACCTAA | 0.273 ± 0.0487 E-score
44 | ATATCAGC | 0.404 ± 0.0329 E-score
45 | CTGTATCC | 0.387 ± 0.0293 E-score
46 | ATACCTTG | 0.335 ± 0.0223 E-score
47 | CGTATATC | 0.336 ± 0.0303 E-score
48 | CGGTGTCC | 0.352 ± 0.0179 E-score
49 | AGAATACT | 0.208 ± 0.057 E-score
50 | ATCGAAGG | 0.179 ± 0.0692 E-score

Row | Sequence | binding signal
51 | CACATATC | 0.404 ± 0.0155 E-score
52 | ACACCATG | 0.306 ± 0.0191 E-score
53 | CGGCGATA | 0.3475 ± 0.00182 E-score
54 | CTAGTATC | 0.388 ± 0.0365 E-score
55 | GGATCGAA | 0.267 ± 0.0826 E-score
56 | AGCATGAT | 0.2 ± 0.0238 E-score
57 | CCTATCAA | 0.288 ± 0.0228 E-score
58 | GATATAGC | 0.368 ± 0.0388 E-score
59 | AAGTATTA | 0.254 ± 0.109 E-score
60 | ATAGCCGG | 0.22519 ± 0.00017 E-score
61 | CTTGATAC | 0.442 ± 0.0251 E-score
62 | GCATACAC | 0.155 ± 0.0339 E-score
63 | AAATACCT | 0.173 ± 0.0423 E-score
64 | GGTGGATA | 0.362 E-score
65 | CCGTATTA | 0.322 ± 0.00404 E-score
66 | AAACCCAT | 0.169 ± 0.00646 E-score
67 | GGTATTAA | 0.366 ± 0.0749 E-score
68 | GGGGGATA | 0.4424 ± 0.00147 E-score
69 | GCATAATA | 0.187 E-score
70 | ACCTGATC | 0.31 ± 0.0291 E-score
71 | ACTCGGAT | 0.38 ± 0.00767 E-score
72 | ATGATCAG | 0.229 ± 0.031 E-score
73 | CTATCTAC | 0.24 ± 0.0207 E-score
74 | ATCCCGAA | 0.252 ± 0.0478 E-score
75 | ACACCCTC | 0.306 ± 0.00827 E-score

Row | Sequence | binding signal
76 | CTGTATGA | 0.187 ± 0.0219 E-score
77 | TAGTATCA | 0.457 ± 0.0196 E-score
78 | ATACGTGG | 0.272 ± 0.04 E-score
79 | CATAAACC | 0.19 ± 0.0201 E-score
80 | CGGTATAA | 0.294 ± 0.0192 E-score
81 | CCGGATAG | 0.361 ± 0.0142 E-score
82 | ACGGTGTC | 0.437 ± 0.0187 E-score
83 | TAATATGA | 0.196 ± 0.0472 E-score
84 | CGGATACC | 0.476 ± 0.00619 E-score
85 | CGTATACG | 0.317 ± 0.065 E-score
86 | ATCAATCG | 0.266 ± 0.0101 E-score
87 | GATATTGA | 0.287 ± 0.088 E-score
88 | AGTACGAT | 0.248 ± 0.0454 E-score
89 | GCGATCCC | 0.395 ± 0.0154 E-score
90 | GATACCAC | 0.462 ± 0.0103 E-score
91 | AATACCCG | 0.293 ± 0.0206 E-score
92 | ACAAGGTA | 0.192 ± 0.0136 E-score
93 | GTGTCCGA | 0.217 ± 0.0111 E-score
94 | ACAGTGGT | 0.155 ± 0.0272 E-score
95 | TACGATAA | 0.175 ± 0.0264 E-score
96 | ATATCTCC | 0.424 ± 0.0218 E-score
97 | CCAGATCG | 0.292 ± 0.0492 E-score
98 | CCCCGCGA | 0.229 ± 0.018 E-score
99 | GCCCGATA | 0.33 ± 0.0332 E-score
100 | AGTGATAT | 0.451 ± 0.0283 E-score

Row | Sequence | binding signal
101 | ACAGATAG | 0.208 ± 0.0152 E-score
102 | CGGATGCC | 0.214 ± 0.0396 E-score
103 | TATGATCA | 0.25 ± 0.0234 E-score
104 | GATTAGAA | 0.184 ± 0.0514 E-score
105 | TATTAAAA | 0.18 ± 0.0684 E-score
106 | ATCTCACA | 0.293 ± 0.0554 E-score
107 | ATGCAGTG | 0.153 ± 0.121 E-score
108 | ATACCGCG | 0.377 ± 0.0129 E-score
109 | CATTGCGG | 0.222 ± 0.028 E-score
110 | AAGGGTAT | 0.41 ± 0.0209 E-score
111 | TATATCAA | 0.361 ± 0.0752 E-score
112 | GAATCCGA | 0.188 ± 0.0166 E-score
113 | CTTCGATC | 0.152 ± 0.112 E-score
114 | AATATGAT | 0.309 ± 0.00824 E-score
115 | CGTATAAA | 0.219 ± 0.0801 E-score
116 | TGTATACA | 0.3188 ± 0.000346 E-score
117 | GTCTAGTA | 0.158 ± 0.0279 E-score
118 | AATCCGCT | 0.191 ± 0.0498 E-score
119 | CTGAGATA | 0.248 ± 0.0841 E-score
120 | ATCGCGCG | 0.213 ± 0.0714 E-score
121 | GCTTGATA | 0.351 ± 0.0581 E-score
122 | ATACTATA | 0.371 ± 0.0468 E-score
123 | CCAGGGTA | 0.221 ± 0.0174 E-score
124 | ATATCCAA | 0.358 ± 0.01 E-score
125 | ATTAGTGA | 0.152 ± 0.0306 E-score

Row | Sequence | binding signal
126 | TATATCGA | 0.387 ± 0.0436 E-score
127 | ACACCAAC | 0.224 ± 0.00659 E-score
128 | ACATCCGG | 0.174 ± 0.064 E-score
129 | ATATGTCA | 0.166 ± 0.0885 E-score
130 | AACACCCC | 0.268 ± 0.0366 E-score
131 | ATGAGACG | 0.251 ± 0.0275 E-score
132 | AATATCTC | 0.274 ± 0.0766 E-score
133 | CCATAGGG | 0.162 ± 0.116 E-score
134 | ACCCGATA | 0.4 ± 0.0453 E-score
135 | CTCGGATA | 0.375 ± 0.00642 E-score
136 | AATACGCC | 0.188 ± 0.0403 E-score
137 | GCGATCAA | 0.18 ± 0.0413 E-score
138 | TAGGCGAA | 0.164 ± 0.00529 E-score
139 | TACAAGTA | 0.162 ± 0.0274 E-score
140 | AATATACA | 0.222 ± 0.0386 E-score
141 | AGAGTGAG | 0.172 ± 0.0561 E-score
142 | ATCTTGCA | 0.216 ± 0.0388 E-score
143 | ATCAAGCA | 0.174 ± 0.047 E-score
144 | CAGCGATC | 0.265 ± 0.0201 E-score
145 | GACACTGA | 0.161 ± 0.0506 E-score
146 | TACCTCGA | 0.159 ± 0.0128 E-score
147 | CATCCTCC | 0.153 ± 0.0426 E-score
148 | ATCATCGG | 0.365 ± 0.0324 E-score
149 | AGGGGGAT | 0.376 ± 0.0175 E-score
150 | GGGGTGTA | 0.387 ± 0.00837 E-score

Row | Sequence | binding signal
151 | GATAGTCA | 0.189 ± 0.0298 E-score
152 | AAGATCCT | 0.326 ± 0.0346 E-score
153 | AGGATATG | 0.421 ± 0.00759 E-score
154 | ATACAATG | 0.248 ± 0.00431 E-score
155 | ATCCACGG | 0.187 ± 0.0301 E-score
156 | GATACCTA | 0.472 ± 0.0087 E-score
157 | ACGGATTG | 0.179 ± 0.0302 E-score
158 | GCGATCCA | 0.345 ± 0.0824 E-score
159 | AGTATCAG | 0.46 ± 0.0186 E-score
160 | GATTATAA | 0.165 ± 0.0198 E-score
161 | GTCGTATA | 0.186 ± 0.0245 E-score
162 | ATGCGATC | 0.309 ± 0.0257 E-score
163 | AATATGGA | 0.158 ± 0.0544 E-score
164 | AGAAGATC | 0.231 ± 0.077 E-score
165 | CTGTGATA | 0.39 ± 0.0381 E-score
166 | CATATTAG | 0.191 ± 0.0531 E-score
167 | AATCCATA | 0.214 ± 0.0274 E-score
168 | ATACTTAG | 0.205 ± 0.0528 E-score
169 | ATATGTCG | 0.272 ± 0.052 E-score
170 | ATATGGCG | 0.223 ± 0.0647 E-score
171 | TATACCGA | 0.339 ± 0.026 E-score
172 | ATCGGGGC | 0.198 ± 0.0293 E-score
173 | ATCCAAGC | 0.169 ± 0.0665 E-score
